Screens deposited in PubChem BioAssay by National Center for Advancing Translational Sciences (NCATS).
This is a sample that favours compounds with a hit; in the whole collection about 19% have one here.
DT40 TDP1 no CPT = qHTS for Inhibitors of human tyrosyl-DNA phosphodiesterase 1 (TDP1): qHTS in cells in absence of CPT; Potency, µM (titrated, usually from 46.2 µM), for the others: at the highest dose activity change, negative = growth inhibition, usual class: inhibitors; 420,000 compounds, 15% hits; AID 686978, 2013; DT40 Tdp1-/- hTDP1 cells, no CPT, ATP luminescence, 48 h; further: potency means the concentration at half of the fitted maximal effect; nearly all actives have a fitted effect of over 55% in size
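Compound effects on proliferation are scored in DT40 Tdp1-/-;hTDP1 cells in the absence of CPT. ATP levels (CellTiter-Glo luminescence) are recorded after a ≥48 hr, 37 °C incubation.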
HT1080 IDH1KD tx = HT-1080 IDH1 knockdown cell toxicity (counter line). 360,000 compounds, 2% hits. Potency, µM (top dose mostly 46.1 µM), inactives show at the top dose activity, negative = toxicity, usual class: cytotoxic. HT-1080 IDH1 knockdown viability, ATP luminescence, 48 h;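 further: potency means the concentration at half of the fitted maximal effect; 0% = DMSO wells and -100% = cell-free medium wells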
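Viability of IDH1-knockdown HT-1080 fibrosarcoma cells was assessed by CellTiter-Glo after 48 h at 37 °C with titrated compound; concentration-effect curves were classified by fit quality and response size.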
ELG1 DNA repair = blocks ELG1-dependent DNA repair in HEK293T cells; AID 504467; 330,000 compounds, 2.3% hits; HEK293T ELG1-luciferase reporter, luminescence, 16 h; DNA damage induced by 5-fluorouridine; Potency, µM (titrated, usually from 46.1 µM), for inactives: top-dose activity change, negative = inhibition, actives largely listed as inhibitors; further: potency means the concentration at half of the fitted maximal effect; nearly all actives have a fitted effect of over 55% in size
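Cells (2,000 per well) received 5-fluorouridine plus test compound or DMSO and were incubated 16 hr at 37 °C, 5% CO2. Luciferase activity was read by luminescence 30 min after ONE-Glo addition; signal suppression marked inhibition of damage-induced ELG1 function.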
DT40 TDP1 CPT = DT40-hTDP1 cell growth loss with CPT; chicken DT40 Tdp1-/-;hTDP1 cells + 20 nM CPT, ATP luminescence, 48 h; Potency, µM (titrated, usually from 46.2 µM), for the others: at the highest dose activity change, negative = growth inhibition, usual class: inhibitors; 420,000 compounds, 12% hits; AID 686979; further: potency means the concentration at half of the fitted maximal effect; nearly all actives have a fitted effect of over 55% in size
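Cell growth measured by CellTiter-Glo luminescence after a minimum 48 h, 37 C compound exposure with 20 nM CPT in Tdp1-knockout DT40 cells stably expressing hTDP1, seeded 400/well; qHTS titration format.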
IL-1B inflam inh = inflammasome signaling inhibition, IL-1 beta readout | AID 743279 | 360,000 compounds, 4.7% hits | activity change, % at 57.5 µM | THP-1 LPS/ATP IL-1B secretion, AlphaLISA, 16 h; stronger effect = lower value; in the data active means activity change below about -50%; inconclusive means mostly about -30% to -49%
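THP-1 cells pretreated 1 hr with compounds (up to 57.5 uM final), then stimulated with LPS (250 ng/mL final) plus ATP (1.25 mM final); secreted IL-1B measured by AlphaLISA after 16 hr, decreased signal indicating inhibition.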
HT1080-NT tox = kills 2HG-producing HT-1080-NT fibrosarcoma cells | 360,000 compounds, 1.6% hits | Potency, µM (titrated, usually from 46.1 µM), for the others: at the highest dose activity, negative = less viability, actives largely listed as cytotoxic | HT-1080-NT fibrosarcoma viability, CellTiter-Glo ATP luminescence, 48 h;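 further: NT is the 2HG producing partner of a matched IDH1 knockdown line; potency means the concentration at half of the fitted maximal effect; 0% = DMSO-treated cells and -100% = media-only wells without cells; nearly all actives have a fitted effect of over 55% in size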
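Fibrosarcoma NT cells, 750 per well in 5% FBS RPMI, were exposed to compound for 48 hours. Viability: CellTiter-Glo luminescence.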
* marks the source's active call; other numbers are inactive results; u = inconclusive; x = no result given. Unless noted, the call rests on the fitted dose curve; in most records, active means well fitted curve in the direction sought with a large enough effect; inconclusive means small, poorly fitted or top-dose-only effect, or another doubt; inactive means no such curve, though single readings can be large; an effect the other way counts as inactive or inconclusive. Unless noted, on the % scale 0 is the no-effect control and ±100 the full control effect.

SMILES	DT40 TDP1 no CPT	HT1080 IDH1KD tx	ELG1 DNA repair	DT40 TDP1 CPT	IL-1B inflam inh	HT1080-NT tox
O=C1Nc2ccccc2SC1c1ccccc1Cl (stereo not given)	-27%	u	x	-26%	-11	-13%
CCn1c(SCc2nnc(-c3ccccc3)o2)nc2c1c(=O)n(C)c(=O)n2C	x	x	3%	x	x	x
Cc1ccc(OCC(=O)N(c2ccccn2)C2CCCCC2)c(C)c1	u	18%	10%	u	0	10%
COc1cc(C(=O)c2ccc3c(c2)OCO3)cc(OC)c1OC	5.2µM*	2.6µM*	x	2.6µM*	23	u
CC(=O)c1cccc(NC(=O)N2CCC(CN3CCCCC3)CC2)c1	3%	x	x	20%	x	x
CCc1nn(CC(=O)NCCCN2CCOCC2)c(=O)c2cc3c(OC)cccc3n12	27%	-1%	x	-14%	u	-1%
CCCc1ccc(-c2cc(C(=O)NN3CCOCC3)c3ccccc3n2)cc1	0.46µM*	u	u	u	-56*	-8%
O=C(c1cc(-c2ccncc2)nc2ccccc12)N1CCN(c2ccccn2)CC1	11µM*	5.6µM*	u	8.9µM*	8	7.9µM*
O=c1[nH]c(=S)[nH]c2c1C(c1ccc(F)cc1)OC(C1CCCCC1)C2 (stereo not given)	u	-9%	x	u	11	-9%
O=C(CSc1nc(=O)n(Cc2ccco2)c2c1CCC2)NCc1ccccc1Cl	-14%	x	x	-2%	x	x
O=C(c1cccc(F)c1)N1CCN(c2cccc(C(F)(F)F)c2)CC1	u	-13%	-7%	u	-27	-5%
CCN(CC(=O)Nc1c(F)cccc1F)C(=O)c1ccc2c(c1)C(=O)N(c1ccccc1C)C2=O	-12%	9%	x	-14%	10	2%
COc1ccc(/C=C/C(=O)Nc2ccc3nc(N4CCCCC4)cc(C)c3c2)cc1OC	2.6µM*	x	x	2.9µM*	x	x
COc1ccc(C(=O)N[C@H](C(=O)OCCCOC(=O)[C@@H](NC(=O)c2ccc(OC)cc2)C(C)C)C(C)C)cc1	u	-1%	x	23µM*	-21	-10%
COc1cccc(OC)c1C(=O)NC(=S)N1CCCCC1c1cccnc1 (stereo not given)	4%	-2%	12%	6%	-20	-2%
COc1ccc(C(C)(C)C)cc1NS(=O)(=O)c1cccc2cccnc12	18µM*	-1%	-2%	26µM*	u	-10%
O=C(C1CCN(S(=O)(=O)Cc2ccccc2)CC1)N1CCN(c2cccc(C(F)(F)F)c2)CC1	u	x	x	-20%	x	x
O=S(=O)(c1ccc(-c2csc(-c3cccnc3)n2)cc1)N1CCCCC1	u	3%	23µM*	u	-15	8%
COc1ccc(CNC(=O)Nc2cn(CC(C)C)c(=O)c3ccccc23)c(OC)c1	u	x	x	-27%	x	x
O=[N+]([O-])c1cccc(C2Nc3ccccc3CO2)c1 (stereo not given)	u	u	x	1%	19	-5%
S=c1[nH]nc(SCc2ccccc2)c2[nH]cnc12	4.6µM*	-8%	x	u	27	-9%
CCN(CC(=O)NCc1ccc(Cl)cc1)C(=O)c1ccc2cc(OC)ccc2c1	13µM*	-20%	-8%	u	-9	1%
CCSc1ncc(Cl)c(C(=O)Nc2nc3ccc(OC)cc3s2)n1	-21%	x	x	-22%	x	x
O=c1c(O)c(-c2ccccc2)oc2cc(O)cc(O)c12	30µM*	-5%	13µM*	u	52	-5%
CC(=O)Nc1nc2cc3c(cc2s1)OCO3	15µM*	-3%	u	23µM*	-22	-3%
COc1ccccc1CNc1nc(NC(C)C)nc2ccsc12	12µM*	u	x	12µM*	-98*	u
C=CCCCCCCCCC(=O)OC	-29%	x	x	-4%	x	x
